From PubChem BioAssay
“And” between values parts separate entries of the source, which are not always exact repeats. Identical values can stand only once. The source made the active and inactive calls.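 How the source made its calls, unless noted: active means compounds whose cell count with miR-34 switched on is under 0.7 times the count with it off; inactive means the rest.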

Assays:
[1] = viability loss with induced miR-34 in A549 – imaging, A549 dox-inducible miR-34, nuclei and caspase counts, primary screen (AID 1347080); details: A549 miR-34 inducible, Hoechst nuclei count, 48 h
[2] = MELAS cybrid and Rieske KO viability enhancers – cell-based, MELAS cybrids, Rieske KO mouse fibroblasts, CellTiter-Glo, primary screen (AID 1508586;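 active means mean z-score across replicates of 1.96 or higher in either the MELAS or the Rieske mutant cell line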;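 further: z relative to plate mean and SD of compound and empty wells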); details: low glucose
[3] = P. berghei load reduction in hepatocytes – cell-based, HepG2, luciferase luminescence, HepG2 viability, primary screen (AID 624349; in the data active means parasite load remaining mostly below about 12%, no sharp cut-off; inactive means mostly above about 10%;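 further: 100% = mean of DMSO negative control wells on the same plate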); details: P. berghei liver stage in HepG2, luciferase luminescence, concentration not given here; parasite load remaining: stronger effect = lower value; viability: measured here: HepG2 viability without parasites
[4] = galactose survival enhancers in mitochondrial complex I cybrids – cell-based, galactose medium, ATP luminescence, primary screen (AID 1645843;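 active means z-score of at least 1.8 in each of two replicates, scored against plate mean and spread of sample wells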;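 further: positive z means more ATP and so rescue of galactose-driven cybrid death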); details: complex I mutant cybrid cells, 72 h, stronger effect = higher value
[5] = molecular target: NAD(+) hydrolase SARM1 (Homo sapiens) (UniProt Q6SZW1); test: blocking NAD cleavage by SARM1 SAM-TIR – cell lysate, NAD-Glo luminescence (AID 1508614;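 active means compound whose remaining NAD level is above about 45 nM, limit read from the data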); details: SAM-TIR HEK293T lysate NADase, at 1 µM, stronger effect = higher value
Sequence of NAD(+) hydrolase SARM1 (Homo sapiens) (Q6SZW1 whole entry, looked up, the tested form may be a part): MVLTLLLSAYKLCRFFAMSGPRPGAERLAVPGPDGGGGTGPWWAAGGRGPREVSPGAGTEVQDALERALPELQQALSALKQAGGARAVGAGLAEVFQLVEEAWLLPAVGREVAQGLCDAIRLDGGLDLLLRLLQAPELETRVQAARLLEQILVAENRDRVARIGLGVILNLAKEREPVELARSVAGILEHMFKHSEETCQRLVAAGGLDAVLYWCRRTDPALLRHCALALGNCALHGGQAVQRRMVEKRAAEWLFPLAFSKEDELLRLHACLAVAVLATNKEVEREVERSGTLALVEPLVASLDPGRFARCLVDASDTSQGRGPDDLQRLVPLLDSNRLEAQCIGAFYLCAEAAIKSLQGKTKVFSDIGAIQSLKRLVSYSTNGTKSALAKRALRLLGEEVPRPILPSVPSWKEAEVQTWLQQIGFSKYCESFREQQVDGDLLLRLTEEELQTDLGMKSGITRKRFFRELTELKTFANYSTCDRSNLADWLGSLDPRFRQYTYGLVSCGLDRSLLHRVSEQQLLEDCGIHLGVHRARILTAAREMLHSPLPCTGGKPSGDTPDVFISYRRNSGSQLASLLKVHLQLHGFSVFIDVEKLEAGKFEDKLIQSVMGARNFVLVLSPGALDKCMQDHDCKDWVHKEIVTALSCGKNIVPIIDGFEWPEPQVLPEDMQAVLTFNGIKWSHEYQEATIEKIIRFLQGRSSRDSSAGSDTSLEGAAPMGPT

[6] = molecular target: Mitogen-activated protein kinase 7 (Homo sapiens) (UniProt Q13164); test: Gal4-ERK5 driven luciferase induction – cell-based, HTS, primary screen (AID 1508626;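 active means luciferase signal above three times the same-plate solvent-only control wells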;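 further: luciferase driven by Gal4-ERK5 fusion binding five Gal4 sites before minimal TATA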); details: HeLa Gal4-ERK5 transactivation, 18 h, at 5 µM, stronger effect = higher value
Sequence of Mitogen-activated protein kinase 7 (Homo sapiens) (Q13164 whole entry, looked up, the tested form may be a part): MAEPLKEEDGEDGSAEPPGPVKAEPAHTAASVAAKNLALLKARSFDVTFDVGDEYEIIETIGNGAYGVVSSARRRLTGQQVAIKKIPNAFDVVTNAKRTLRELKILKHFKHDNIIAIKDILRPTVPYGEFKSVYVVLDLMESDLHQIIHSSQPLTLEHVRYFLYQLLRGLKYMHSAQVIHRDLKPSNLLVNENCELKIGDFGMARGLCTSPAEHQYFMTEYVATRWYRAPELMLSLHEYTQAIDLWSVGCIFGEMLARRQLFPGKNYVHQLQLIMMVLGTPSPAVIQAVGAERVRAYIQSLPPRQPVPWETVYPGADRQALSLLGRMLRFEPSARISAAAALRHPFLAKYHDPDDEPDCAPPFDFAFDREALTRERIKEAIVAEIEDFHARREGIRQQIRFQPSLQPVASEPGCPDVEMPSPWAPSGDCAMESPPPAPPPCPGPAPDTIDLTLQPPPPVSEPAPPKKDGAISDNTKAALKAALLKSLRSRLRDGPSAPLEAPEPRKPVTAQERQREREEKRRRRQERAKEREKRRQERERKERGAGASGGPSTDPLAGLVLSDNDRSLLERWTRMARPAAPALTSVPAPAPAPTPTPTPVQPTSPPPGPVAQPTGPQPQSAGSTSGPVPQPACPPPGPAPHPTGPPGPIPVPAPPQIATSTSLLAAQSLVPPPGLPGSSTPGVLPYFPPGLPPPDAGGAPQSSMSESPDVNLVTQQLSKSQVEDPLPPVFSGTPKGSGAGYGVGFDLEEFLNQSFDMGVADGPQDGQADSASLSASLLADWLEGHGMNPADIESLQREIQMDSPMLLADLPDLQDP

[7] = compounds altering viability of human ES cells (AID 493140; call rule not given here;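 further: cells exposed to compounds for four days before counting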); details: human embryonic stem cell survival screen; stronger effect = higher value
[8] = measured here: relative caspase fold change +Dox/-Dox
[9] = measured here: total cells with miR-34 induction, stronger effect = lower value
[10] = measured here: total cells without miR-34 induction
[11] = MELAS cybrid survival, CellTiter-Glo 48 h, stronger effect = higher value
[12] = Rieske KO mouse fibroblast survival, CellTiter-Glo 72 h
[13] = stronger effect = lower value, cell number ratio, induced over uninduced

Structure (SMILES)	fold change ([1]; stronger effect = lower value)	fold change [1, 8]	cell count [1, 9]	cell count [1, 10]	z-score [2, 11]	z-score [2, 12]	fold change [1, 13]	parasite load remaining [3]	viability [3]	z-score [4]	remaining NAD [5]	luciferase signal [6]	survival [7]
C[C@]12CC[C@@H]3[C@@H](CC[C@@]45O[C@@H]4C(O)=C(C#N)C[C@]35C)[C@@H]1CCC2O (some centres undefined)	0.917 (inactive)	0.921	7740	8440	-0.378 (inactive)	0.316							
Fc1cc(F)c2c(c1)[C@H]1C=CC[C@@H]1C(c1cccnc1)N2 (some centres undefined)		0.287	1650	1710	1.16 (inactive)	0.671	0.966 (inactive)						
Clc1ccc(C(Cn2ccnc2)OCc2c(Cl)cccc2Cl)c(Cl)c1 (centres undefined)		1.06 and 1.05	8420 and 7330	9620 and 7910	-0.214 (inactive) and 1.01 (inactive)	-1.26 and 0.334	0.876 (inactive) and 0.926 (inactive)						
C[C@H]1CN(C2CCC(C#N)(c3ccc(F)cc3)CC2)CC[C@@]1(C(=O)O)c1ccccc1 (some centres undefined)	0.857 (inactive)	1.09	9640	11200	0.032 (inactive)	0.209		36.7% (inactive)	68%	0.74 (inactive)			
Cc1nc(-c2ccccn2)nc(NCCc2ccccc2)c1Cl	0.975 (inactive)	0.693	3090	3170	-0.0148	3.58				-2.29 (inactive)			
C=CC(C)(C)c1cc2cc3c(cc2oc1=O)OC(C(C)(C)O)C3 (centres undefined)		0.587	5210	6170	-1.27 (inactive)	0.752	0.846 (inactive)			-2.66 (inactive)			
CCCC[N+]1(C)[C@@H]2CC(OC(=O)C(CO)c3ccccc3)C[C@H]1[C@@H]1O[C@@H]12 (some centres undefined)		1.14	9330	9930	-0.311 (inactive)	0.426	0.94 (inactive)						
CC1=C(C(=O)Nc2ccccc2)SCCO1	0.865 (inactive)	0.79	8550	9880	0.971 (inactive)	-0.224				-0.385 (inactive)			
Cc1ccc(C(C)Nc2ncnc3sccc23)cn1 (centres undefined)		1.09	5250	5700	-0.723 (inactive)	-0.439	0.921 (inactive)			-0.4 (inactive)			
CCCCC(C#N)(Cn1cncn1)c1ccc(Cl)cc1 (centres undefined)	0.938 (inactive)	1.46	9220	9830	0.49 (inactive)	-0.243		18.9% (inactive)	67.5%	0.815 (inactive)			
C[C@]12CCC(O)C[C@@H]1CC[C@@H]1[C@H]2CC[C@]2(C)C(=O)CC[C@@H]12 (some centres undefined)	0.933 (inactive)	1.48	7540	8080	-0.116 (inactive)	-0.417							
Oc1ccc(C2(c3ccc(O)cc3)CCCCC2)cc1	0.911 (inactive)	0.41	7610	8350	-0.617 (inactive)	-0.22				-1.9 (inactive)			
CC[C@@]1(O)C(=O)OCc2c1cc1n(c2=O)Cc2cc3c(O)cccc3nc2-1	0.938 (inactive) and 1.02 (inactive)	0.873 and 1	1030 and 1460	1100 and 1430	-1.16 (inactive)	-0.93		25.4% (inactive)	34%	-2.13 (inactive)			
CC1OC(OC2CC(O)[C@]3(CO)[C@H]4C(O)C[C@]5(C)C(C6=CC(=O)OC6)CC[C@]5(O)[C@@H]4CC[C@]3(O)C2)C(O)C(O)C1O (some centres undefined)		1.17	388	456	0.346 (inactive)	-0.151	0.851 (inactive)						
O=C1CC[C@@]2(O)C3Cc4ccc(O)c5c4[C@@]2(CCN3CC2CC2)C1O5 (some centres undefined)	0.922 (inactive)	4.62	8340	9040	1.92 (inactive)	-1.89							
CC(C)(c1ccccc1)c1ccc(O)cc1	0.897 (inactive)	0.637	8850	9870	0.409 (inactive)	-0.32				0.62 (inactive)			
C[C@]12CCC(=O)C(O)=C1CC[C@@H]1[C@H]2CC[C@]2(C)C(=O)CC[C@@H]12	0.879 (inactive)	0.764	8100	9210	-0.345 (inactive)	0.332							
CN1C[C@H](C(=O)N[C@]2(C)O[C@@]3(O)[C@@H]4CCCN4C(=O)[C@H](Cc4ccccc4)N3C2=O)C=C2c3cccc4[nH]cc(c34)C[C@H]21	0.866 (inactive)	1.34	8820	10200	-0.409 (inactive)	-0.32		33.4% (inactive)	106%	1.08 (inactive)	10 nM (inactive)	80 AU (inactive)	
CCN1C[C@]2(OC(=O)c3ccccc3NC(C)=O)CCC(OC)[C@]34C1C(C[C@H]23)[C@@]1(O)CC(OC)[C@H]2C[C@H]4[C@]1(O)C2OC (some centres undefined)	0.952 (inactive)	0.833	7310	7680	-0.466 (inactive)	-0.118							
CC(Cc1ccccc1)NCCC(c1ccccc1)c1ccccc1 (centres undefined)	1.36 (inactive)	0.226	3500	2580	-0.835 (inactive) and -1.25 (inactive)	-0.134 and -0.319		54.7% (inactive)	77.6%	-2.66 (inactive)			2.25 (inactive)

Structure (SMILES)	fold change ([1]; stronger effect = lower value)	fold change [1, 8]	cell count [1, 9]	cell count [1, 10]	z-score [2, 11]	z-score [2, 12]	fold change [1, 13]	parasite load remaining [3]	viability [3]	z-score [4]	remaining NAD [5]	luciferase signal [6]	survival [7]
c1cc2c(cc1C1OC[C@H]3C(c4ccc5c(c4)OCO5)OC[C@H]13)OCO2 (some centres undefined)		0.861	8900	9620	-0.349 (inactive)	0.747	0.925 (inactive)						
CN1C2CCC1CC(=O)C2		0.54	8780	10200	0.543 (inactive)	-0.508	0.86 (inactive)			0.545 (inactive)			
CCCC(=O)OCC[N+](C)(C)C	0.934 (inactive)	0.999	10000	10700	0.357 (inactive)	0.101		42.8% (inactive)	107%	0.43 (inactive)			
NCCc1ccc(S(N)(=O)=O)cc1	0.884 (inactive)	0.315	9210	10400	-0.0994 (inactive)	0.0645				0.495 (inactive)			
CC(C)(C)[C@@]1(O)C[C@@H]2OC(=O)C[C@@]23C(=O)O[C@H]2OC(=O)C(O)C213 (some centres undefined)		1.49	8490	9500	-0.286 (inactive)	0.895	0.894 (inactive)						
O=C1C[C@@H]2OCC=C3CN4CC[C@]56c7ccccc7N1[C@H]5[C@H]2[C@H]3C[C@H]46	0.929 (inactive)	1.24	10000	10800	0.997 (inactive)	0.445		96.5% (inactive)	226%	0.365 (inactive)	10 nM (inactive)	48 AU (inactive)	
N#Cc1cnn(-c2ccc(Cl)cc2)c1N	0.852 (inactive)	1.03	8030	9420	-0.167 (inactive)	-0.085				0.29 (inactive)			
COc1cccc2ncn(Cc3cn4ccccc4n3)c(=O)c12		1.17	9180	9730	-0.241 (inactive)	-0.636	0.944 (inactive)			-0.6 (inactive)			
COc1ccc(S(=O)(=O)N(CCO)c2ccccc2CN(C)CC=Cc2ccc(Cl)cc2)cc1		0.634	5210	5560	-0.474 (inactive)	-0.774	0.937 (inactive)						
C/C=C/N1CC[C@]23CCCC[C@H]2[C@H]1Cc1ccc(O)cc13	0.904 (inactive)	1.04	9380	10400	-1.07 (inactive)	-0.504		46.3% (inactive)	104%	0.26 (inactive)			
CN1CCCCC1Cn1cc(C(=O)c2cc([N+](=O)[O-])ccc2I)c2ccccc21 (centres undefined)	0.887 (inactive) and 1.03 (inactive)	0.479 and 0.87	5220 and 6710	5890 and 6500	0.0965 (inactive)	-0.371							
CC(=O)Nc1ccc(Cc2ccc(NC(C)=O)cc2)cc1	0.888 (inactive)	0.668	8350	9400	-0.423 (inactive)	0.257							
CC=C(C)C(=O)NC(c1ccccc1)C(O)C(=O)OC1C[C@@]2(O)C(OC(=O)c3ccccc3)[C@@H]3[C@]4(OC(C)=O)COC4CC(O)[C@@]3(C)C(=O)C(OC(C)=O)C(=C1C)C2(C)C (some centres undefined)		0.457	1460	1150	1.29 (inactive)	0.0967	1.27 (inactive)						
CC(=Cc1csc(C)n1)C1CC2O[C@]2(C)CCCC(C)C(O)C(C)C(=O)C(C)(C)C(O)CC(=O)O1 (some centres undefined)		0.662	1610	1500	1.69 (inactive)	-0.237	1.08 (inactive)						
Cc1ccc(-n2nccn2)c(C(=O)N2CCN(c3nc4cc(Cl)ccc4o3)CCC2C)c1 (centres undefined)	0.837 (inactive)	0.399	6970	8330	-0.269 (inactive)	-2.87							
C=CCN1CC[C@]23c4c5ccc(O)c4O[C@H]2/C(=N/N=C2\CC[C@@]4(O)[C@H]6Cc7ccc(O)c8c7[C@@]4(CCN6CC=C)[C@H]2O8)CC[C@@]3(O)[C@H]1C5	0.791 (inactive)	1.27	7760	9820	-0.547 (inactive)	-0.931		8.58% (inactive)	59%	-1.6 (inactive)			
NC(CC(=O)N1CCn2c(nnc2C(F)(F)F)C1)Cc1cc(F)c(F)cc1F (centres undefined)		0.671	9670	10500	-0.323 (inactive)	0.499	0.922 (inactive)						
C=C1N[C@@H](Cc2ccc3[nH]cc(CCN(C)C)c3c2)CO1	0.795 (inactive)	1.08	9100	11400	0.499 (inactive)	0.377		49.1% (inactive)	107%	0.28 (inactive)			
COc1cc(-n2c(=S)[nH]c3ccccc3c2=O)c(Cl)cc1Cl	0.878 (inactive)	0.323	6620	7540	0.632 (inactive)	1.12							
